The values below come from PubChem BioAssay (NCI).

A short description of experiment [1]: NCI Yeast Anticancer Drug Screen. Data for the rad50 strain (AID 155).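 Also: 0% = growth of vehicle-only cultures of the same strain.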 Particulars: S. cerevisiae rad50 strain growth inhibition, active compounds read high. In a few lines:
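DNA repair mutant yeast, compound exposure, growth read-out; inhibition is taken relative to vehicle.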

Experiment [2] is described as follows: NCI Yeast Anticancer Drug Screen. Data for the mec2-1 strain (AID 157). The settings on record: S. cerevisiae mec2-1 strain, active compounds read high. Put shortly:
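Readout is yeast growth inhibition, normalised to vehicle-treated controls, in the mec2-1 strain exposed to compound.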

Experiment [3] is described as follows: NCI Yeast Anticancer Drug Screen. Data for the sgs1 mgt1 strain (AID 161).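 Also: 0% = growth of cultures given vehicle only.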 The settings on record: S. cerevisiae sgs1 mgt1 strain, active compounds read high. Put shortly: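 Percent growth inhibition was derived by comparing compound-exposed mutant yeast with vehicle-exposed cultures. The strain carries alterations in DNA damage repair.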
Experiment [4] can be described thus: NCI Yeast Anticancer Drug Screen. Data for the cln2 rad14 strain (AID 165).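 Also: 0% = growth equal to vehicle treated cultures.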 Particulars: S. cerevisiae cln2 rad14 strain, active compounds read high. In a few lines: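 Relative to vehicle controls, growth inhibition of compound-treated cln2 rad14 yeast was recorded.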
Experiment [5] in a line: NCI Yeast Anticancer Drug Screen. Data for the bub3 strain (AID 167). Particulars: S. cerevisiae bub3 mutant strain, active compounds read high. In a few lines: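 In this screen, a yeast mutant lacking normal mitotic checkpoint function is challenged with compound. Relative growth versus vehicle gives the inhibition value.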
The nature of experiment [6]: NCI Yeast Anticancer Drug Screen. Data for the mlh1 rad18 strain (AID 175). Particulars: S. cerevisiae mlh1 rad18 strain growth inhibition, active compounds read high. In a few lines: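 Test agents were incubated with a yeast strain of defined genotype (DNA damage repair defect). Inhibition of growth was derived by comparison with vehicle-exposed cultures.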
Where [7] appears, read: at 5.0 µM (retest, dose inferred, filed as 0.5).
[8] abbreviates: at 50.0 µM (retest, dose inferred, filed as 5.0).

About 79,000 compounds went through this panel and 15% of them were active in at least one assay; those are over-represented in the sample as a whole. Unmarked numbers belong to inactive results. Active and inactive are the calls of the source. Rule as the data show it: active = growth inhibition above about 70%; inactive = the rest.

As to `OCC(O)Cc1c(Cl)c(Cl)c(Oc2c(Cl)c(Cl)c(CC(O)CO)c(Cl)c2Cl)c(Cl)c1Cl` (stereo not given), the growth inhibition is 5% in experiment [1] (setting [7]); 7% in experiment [1] (setting [8]); 11.3% in experiment [1] (at 50.0 µM); 5% in experiment [2] (setting [7]); 10% in experiment [2] (setting [8]); 14.6% in experiment [2] (at 50.0 µM). Moreover, the growth inhibition in experiment [3] (setting [7]) is 18%; in experiment [3] (setting [8]), 16%; in experiment [3] (at 50.0 µM) it was 4.95%; in experiment [4] (setting [7]), -9%; in experiment [4] (setting [8]), -9%; in experiment [4] (at 50.0 µM), -8.05%. Also, the growth inhibition in experiment [5] (setting [7]) was -1%; in experiment [5] (setting [8]), 11%; in experiment [5] (at 50.0 µM), 64.7%; in experiment [6] (setting [7]), -1%; in experiment [6] (setting [8]), 1%; in experiment [6] (at 50.0 µM), 8.75%.
For the compound `O=[N+]([O-])c1ccc(N2CCCC(n3cccc3)C2)c([N+](=O)[O-])c1` (stereo not given), the growth inhibition in experiment [1] (setting [7]) is 7%; in experiment [1] (setting [8]), 38%; in experiment [1] (at 50.0 µM) it was 47.6%; in experiment [2] (setting [7]), -2%; in experiment [2] (setting [8]) it was 5%; in experiment [2] (at 50.0 µM), 46.2%. Also, the growth inhibition in experiment [3] (setting [7]) was 4%; in experiment [3] (setting [8]) it was 27%; in experiment [3] (at 50.0 µM), 61.3%; in experiment [4] (setting [7]), 12%; in experiment [4] (setting [8]), 49%; in experiment [4] (at 50.0 µM) it was 50.2%. Also, the growth inhibition is -9% in experiment [5] (setting [7]); 50% in experiment [5] (setting [8]); 67.6% in experiment [5] (at 50.0 µM); 1% in experiment [6] (setting [7]); 55% in experiment [6] (setting [8]); 48.5% in experiment [6] (at 50.0 µM).
For `Cc1cc2c(cc1C)[n+]([O-])c(-c1c(Cl)cccc1Cl)c(N)[n+]2[O-]`, the growth inhibition in experiment [1] (setting [7]) is 13%; in experiment [1] (setting [8]), 88% (active); in experiment [1] (at 50.0 µM), 82.5% (active); in experiment [2] (setting [7]) it was 27%; in experiment [2] (setting [8]), 98% (active); in experiment [2] (at 50.0 µM) it was 45.2%. Further, the growth inhibition in experiment [3] (setting [7]) was 40%; in experiment [3] (setting [8]), 100% (active); in experiment [3] (at 50.0 µM) it was 79.4% (active); in experiment [4] (setting [7]), 18%; in experiment [4] (setting [8]), 77% (active); in experiment [4] (at 50.0 µM), 69%. The growth inhibition in experiment [5] (setting [7]) was 56%; in experiment [5] (setting [8]) it was 99% (active); in experiment [5] (at 50.0 µM), 93.5% (active); in experiment [6] (setting [7]) it was 45%; in experiment [6] (setting [8]) it was 98% (active); in experiment [6] (at 50.0 µM), 93.7% (active).
Regarding `O=Nc1c(O)c2ccccc2c2ccc([N+](=O)[O-])cc12`, the growth inhibition in experiment [1] (setting [7]) was 21%; in experiment [1] (setting [8]) it was 64%; in experiment [1] (at 50.0 µM), 69.8%; in experiment [2] (setting [7]), 48%; in experiment [2] (setting [8]), 95% (active); in experiment [2] (at 50.0 µM) it was 84.8% (active). In addition, the growth inhibition in experiment [3] (setting [7]) was 35%; in experiment [3] (setting [8]), 87% (active); in experiment [3] (at 50.0 µM) it was 91.7% (active); in experiment [4] (setting [7]), 12%; in experiment [4] (setting [8]), 52%; in experiment [4] (at 50.0 µM) it was 42.9%. The growth inhibition in experiment [5] (setting [7]) is 20%; in experiment [5] (setting [8]), 65%; in experiment [5] (at 50.0 µM), 85.2% (active); in experiment [6] (setting [7]) it was 37%; in experiment [6] (setting [8]), 90% (active); in experiment [6] (at 50.0 µM), 88% (active).
Regarding `CCCC(CC)c1c(O)c(O)c(C(CC)CCC)c(C(CC)CCC)c1C(CC)CCC` (stereo not given), the growth inhibition in experiment [1] (setting [7]) was 4%; in experiment [1] (setting [8]), 76% (active); in experiment [1] (at 50.0 µM), 95.5% (active); in experiment [2] (setting [7]) it was -12%; in experiment [2] (setting [8]), 52%; in experiment [2] (at 50.0 µM), 97.3% (active). Besides, the growth inhibition was -10% in experiment [3] (setting [7]); 76% (active) in experiment [3] (setting [8]); 97.9% (active) in experiment [3] (at 50.0 µM); 18% in experiment [4] (setting [7]); 72% (active) in experiment [4] (setting [8]); 97.7% (active) in experiment [4] (at 50.0 µM). The growth inhibition in experiment [5] (setting [7]) was -1%; in experiment [5] (setting [8]) it was 59%; in experiment [5] (at 50.0 µM) it was 97.2% (active); in experiment [6] (setting [7]), -13%; in experiment [6] (setting [8]), 87% (active); in experiment [6] (at 50.0 µM) it was 96% (active).
Take `O=C(O)Cc1cc(I)c(Oc2ccc(O)c(I)c2)c(I)c1`: the growth inhibition in experiment [1] (setting [7]) was -6%; in experiment [1] (setting [8]), 92% (active); in experiment [1] (at 50.0 µM) it was 89.8% (active); in experiment [2] (setting [7]), 0%; in experiment [2] (setting [8]), 98% (active); in experiment [2] (at 50.0 µM) it was 92.2% (active). Besides, the growth inhibition in experiment [3] (setting [7]) is 7%; in experiment [3] (setting [8]) it was 93% (active); in experiment [3] (at 50.0 µM) it was 91% (active); in experiment [4] (setting [7]), 29%; in experiment [4] (setting [8]) it was 97% (active); in experiment [4] (at 50.0 µM), 89.3% (active). The growth inhibition in experiment [5] (setting [7]) is 22%; in experiment [5] (setting [8]), 98% (active); in experiment [5] (at 50.0 µM), 91.7% (active); in experiment [6] (setting [7]) it was 20%; in experiment [6] (setting [8]) it was 97% (active); in experiment [6] (at 50.0 µM), 89.7% (active).
On to `N#CS/C=C/SC#N`, for which the growth inhibition in experiment [1] (setting [7]) was 99% (active); in experiment [1] (setting [8]) it was 99% (active); in experiment [1] (at 50.0 µM) it was 99.5% (active); in experiment [2] (setting [7]) it was 100% (active); in experiment [2] (setting [8]) it was 100% (active); in experiment [2] (at 50.0 µM) it was 99.5% (active). In addition, the growth inhibition in experiment [3] (setting [7]) was 99% (active); in experiment [3] (setting [8]), 99% (active); in experiment [3] (at 50.0 µM), 99.5% (active); in experiment [4] (setting [7]), 99% (active); in experiment [4] (setting [8]), 100% (active); in experiment [4] (at 50.0 µM), 99.1% (active). The growth inhibition in experiment [5] (setting [7]) was 100% (active); in experiment [5] (setting [8]) it was 99% (active); in experiment [5] (at 50.0 µM), 99% (active); in experiment [6] (setting [7]) it was 99% (active); in experiment [6] (setting [8]), 100% (active); in experiment [6] (at 50.0 µM), 99.5% (active).
Consider `COc1ccc2c(c1)CCc1c(CO)c(COC(=O)NC(C)C)n(C)c1-2`, for which the growth inhibition is 87% (active) in experiment [1] (setting [7]); 90% (active) in experiment [1] (setting [8]); 95.8% (active) in experiment [1] (at 50.0 µM); 98% (active) in experiment [2] (setting [7]); 91% (active) in experiment [2] (setting [8]); 97.7% (active) in experiment [2] (at 50.0 µM). For the same compound, the growth inhibition in experiment [3] (setting [7]) was 96% (active); in experiment [3] (setting [8]), 92% (active); in experiment [3] (at 50.0 µM) it was 96.5% (active); in experiment [4] (setting [7]), 3%; in experiment [4] (setting [8]), 85% (active); in experiment [4] (at 50.0 µM), 93.5% (active). For the same compound, the growth inhibition is 5% in experiment [5] (setting [7]); 40% in experiment [5] (setting [8]); 79.3% (active) in experiment [5] (at 50.0 µM); 59% in experiment [6] (setting [7]); 93% (active) in experiment [6] (setting [8]); 88.8% (active) in experiment [6] (at 50.0 µM).
As to `O=C1C(Cl)=C(NCCC2CCCN3CCCCC23)C(=O)c2ccccc21` (stereo not given), the growth inhibition in experiment [1] (setting [7]) is 13%; in experiment [1] (setting [8]), 48%; in experiment [1] (at 50.0 µM), 65.3%; in experiment [2] (setting [7]), -8%; in experiment [2] (setting [8]) it was 54%; in experiment [2] (at 50.0 µM) it was 53.4%. In addition, the growth inhibition was 10% in experiment [3] (setting [7]); 55% in experiment [3] (setting [8]); 79.5% (active) in experiment [3] (at 50.0 µM); 2% in experiment [4] (setting [7]); 37% in experiment [4] (setting [8]); 63.7% in experiment [4] (at 50.0 µM). The growth inhibition was 2% in experiment [5] (setting [7]); 51% in experiment [5] (setting [8]); 26.1% in experiment [5] (at 50.0 µM); 6% in experiment [6] (setting [7]); 27% in experiment [6] (setting [8]); 70.8% (active) in experiment [6] (at 50.0 µM).
Consider `Cc1c(O)ccc2c1OCC(c1ccc(Cl)cc1)C2` (stereo not given), for which the growth inhibition in experiment [1] (setting [7]) is -19%; in experiment [1] (setting [8]), 72% (active); in experiment [1] (at 50.0 µM) it was 87.9% (active); in experiment [2] (setting [7]), 0%; in experiment [2] (setting [8]) it was 13%; in experiment [2] (at 50.0 µM), 70.2% (active). Further, the growth inhibition in experiment [3] (setting [7]) was -7%; in experiment [3] (setting [8]) it was 21%; in experiment [3] (at 50.0 µM), 72.8% (active); in experiment [4] (setting [7]), 10%; in experiment [4] (setting [8]), 39%; in experiment [4] (at 50.0 µM), 78.5% (active). Besides, the growth inhibition in experiment [5] (setting [7]) was 32%; in experiment [5] (setting [8]), 85% (active); in experiment [5] (at 50.0 µM), 92.9% (active); in experiment [6] (setting [7]), -10%; in experiment [6] (setting [8]) it was 43%; in experiment [6] (at 50.0 µM), 94.2% (active).
